Source: PubChem BioAssay
Shown are actives, neighbours in structure and some others; about 6.4% of the full set was active somewhere.
RORg inh: qHTS for inhibitors of ROR gamma transcriptional activity; Drosophila S2 Gal4-RORgamma UAS-luciferase reporter, 20 h; 310,000 compounds, 5.4% hits; AID 2551, 2010; Potency, µM (series often up to 53.6 µM), without a hit: at the highest dose activity change, negative = inhibition, usual class: inhibitors; Nuclear receptor ROR-gamma (Mus musculus), P51450; further: nearly all actives have a fitted effect of over 60% in size
Target sequence (P51450 whole entry, looked up, the tested form may be a part): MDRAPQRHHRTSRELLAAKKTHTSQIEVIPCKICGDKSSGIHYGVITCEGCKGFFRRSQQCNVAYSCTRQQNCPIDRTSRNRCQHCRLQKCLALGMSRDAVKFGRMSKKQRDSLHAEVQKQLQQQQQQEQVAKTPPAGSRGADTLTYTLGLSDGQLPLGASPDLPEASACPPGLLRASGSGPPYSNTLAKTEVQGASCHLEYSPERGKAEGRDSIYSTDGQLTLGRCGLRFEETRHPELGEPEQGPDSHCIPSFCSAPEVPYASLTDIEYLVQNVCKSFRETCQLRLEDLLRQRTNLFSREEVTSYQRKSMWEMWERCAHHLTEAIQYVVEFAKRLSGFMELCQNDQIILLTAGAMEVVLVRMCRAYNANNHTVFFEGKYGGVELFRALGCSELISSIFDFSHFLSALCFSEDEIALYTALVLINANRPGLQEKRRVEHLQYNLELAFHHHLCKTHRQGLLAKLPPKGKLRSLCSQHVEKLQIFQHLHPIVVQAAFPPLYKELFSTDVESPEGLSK
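Stable Schneider cell line, Gal4 DNA-binding domain fused to ROR gamma, UAS-luciferase. Cmpd 1 hr RT → CuSO4 700 uM final → 20 hr RT → luciferase reagent 10 min → luminescence.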
VP16 counter: VP16 counterscreen qHTS for inhibitors of ROR gamma transcriptional activity; Drosophila S2 Gal4-VP16 UAS-luciferase, luminescence, 20 h; Potency, µM (series often up to 53.6 µM), for the others: at the highest dose activity, negative = inhibition, hits mostly inhibitors; 310,000 compounds, 3.5% hits; AID 2546, 2010;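 further: Gal4-VP16 expression switched on by copper sulfate through the metallothionein promoter; nearly all actives have a fitted effect of over 50% in size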
KinaseGlo FLuc: Counterscreen for Luciferase (Kinase-Glo TM) Inhibition; Kinase-Glo luciferase, ATP luminescence, 8 min; Potency, µM (doses to about 38.3 µM), for the others: at the highest dose activity change, negative = inhibition, actives largely listed as inhibitors; 200,000 compounds, 0.28% hits; Luciferin 4-monooxygenase (Photuris pensylvanica), Q27757; further: nearly all actives have a fitted effect of over 60% in size
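Compounds were added to a substrate mix at pH 7.2 (50 mM imidazole, 10 uM ATP, within the enzyme's linear range), followed by Kinase-Glo detection reagent; luminescence was measured after 8 minutes at ambient temperature.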
Active calls of the source: *; ? = inconclusive; . = no result given; [ ] = another dose, or the depositor's remark. The call rests on the fitted dose curve; in most records, active means well fitted curve in the direction sought with a large enough effect; inconclusive means small, poorly fitted or top-dose-only effect, or another doubt; inactive means no such curve, though single readings can be large; an effect the other way counts as inactive or inconclusive. On the % scale 0 is the no-effect control and ±100 the full control effect; potency means the concentration at half of the fitted maximal effect.

SMILES | RORg inh | VP16 counter | KinaseGlo FLuc
Cc1cccc(/C=N/NC(=O)c2cc(-c3cccnc3)nc3ccccc23)c1 | ? | -15% | -2%
Cc1c(Cl)cccc1NC(=S)N1CCCN(Cc2ccc(F)cc2)C1 | 16µM* | ? | -2%
O=[N+]([O-])c1cccc(NC(=S)NCCc2ccccc2)c1 | 16% | ? | 3%
Cc1ccc(/C=C2/Sc3ccc(C(=O)NCc4ccccn4)cc3NC2=O)cc1 | ? | -18% | .
Cc1ccc(-n2cc(-c3ccc([N+](=O)[O-])cc3)[nH]c2=S)c(C)c1 | 1.3µM* | 6.3µM* | 3%
O=C(O)CCCCCN1C(=O)/C(=C\c2cn(-c3ccccc3)nc2-c2cccs2)SC1=S | ? | 1% | .
CN(CC(=O)Nc1ccc(F)cc1)S(=O)(=O)c1ccc2c(c1)c(=O)n(C)c(=O)n2C | 10% | -1% | .
O=C(Oc1cccc2ccccc12)c1ccco1 | 14% | 7% | -1%
O=C(Nc1ccc(N2CCN(C(=O)c3cccs3)CC2)cc1)c1ccco1 | 7% | -5% | .
Nc1cc(-c2ccc(Br)cc2)[nH]n1 | 13% | ? | 3%
COc1cc(CCCN2C(N)=NC[C@@H]2Cc2ccccc2)cc(OC)c1OC | -2% | 5% | .
O=c1[nH]c2ccccc2nc1-c1ccc(Cl)cc1 | ? | 9% | .
Cc1c(Cl)cccc1NC(=S)N1CCN(c2ccccn2)CC1 | 5% | 0% | 0%
Cc1cc(C)nc(SCC(=O)O)n1 | -21% | -8% | 10%
CCOC(=O)c1ccc(NC(=O)c2sc3nc(N4CCOCC4)c4c(c3c2N)CCCC4)cc1 | -11% | -10% | .
COc1cc2c(C(=O)N3CCN(C)CC3)c(C)oc2cc1Br | -21% | 1% | 0%
CCCn1c(-c2ccc(F)cc2)nc2c(NCCN(C)C)nc(C)nc21 | -17% | 5% | -2%
COc1cc(N)c(Cc2nccc3cc(OC)c(OC)cc23)cc1OC | -38% | 10% | 5%
CCOc1cc(NC(=S)Nc2cccc(OC)c2)c(OCC)cc1NC(=O)C(C)C | 8.9µM* | ? | -1%
CC12CCC3C(CCC4CC(O)CCC43C)C1CC=C2c1ccccc1 (stereo not drawn) | 8% | -5% | .
CCC1=NN(C(=O)c2ccc([N+](=O)[O-])cc2)C(O)(c2ccccc2)C1 (stereo not drawn) | -35%[1.91 µM] | ? | .
COc1ccc(NC(=O)c2cc(N3C(=O)C4C5CCC(C5)C4C3=O)ccc2Cl)c(OC)c1 (stereo not drawn) | 4% | -3% | .
COc1cc(/C=N/NC(=O)c2ccccc2Cl)ccc1Oc1ccc([N+](=O)[O-])cn1 | 32% | -1% | -3%
O=C(N/N=C/c1cccc(Oc2ccccc2)c1)c1ccc(O)cc1O | 0.63µM* | 2.2µM* | .
COc1ccc(Cl)cc1NC(=S)NCc1ccco1 | 18µM* | ? | -2%
SMILES | RORg inh | VP16 counter | KinaseGlo FLuc
COc1cc(C(=O)NC(C(=O)Nc2cccc(C(C)=O)c2)C(C)C)cc(OC)c1OC (stereo not drawn) | -35% | 15% | 1%
COc1cccc(CC(=O)N[C@@H](CCSC)c2nc3ccccc3[nH]2)c1 | 18% | -14% | 1%
Cc1ccc(NC(=O)Nc2ccc(F)c(Cl)c2)cc1 | 11% | 3% | 4%
CCOC(=O)C1=C(CSc2nc(C)ccc2C#N)OC(N)=C(C#N)C1c1cccc(OC)c1OC (stereo not drawn) | 20µM* | ? | -2%
COC(=O)COc1ccc(S(=O)(=O)NCc2ccncc2)cc1 | ? | 2.8µM* | 0%
CCOc1ccc2[nH]c3nc(SCC(=O)NC4CC4)nnc3c2c1 | 12% | 2% | .
CC(C)C(NC(=O)OCc1ccccc1)C(=O)N1CCOCCOCCOCC1 (stereo not drawn) | -9% | -10% | -3%
CC(=O)Nc1ccc(S(=O)(=O)Nc2ccccc2C(=O)N2CCCC2)cc1 | -16% | -2% | .
CCn1cc(S(=O)(=O)N2CCCC2)cn1 | -3% | -2% | .
Fc1ccc(NC(=S)NN2CCOCC2)cc1Cl | 2.8µM* | ? | 1%
COc1ccc(CC(=O)NNS(=O)(=O)c2ccc(F)cc2)cc1 | 44% | 2% | .
Cc1ccccc1OCC(=O)N/N=C/c1ccc(N(C)C)cc1 | -14% | -15% | 0%
O=C(COC(=O)CNS(=O)(=O)c1cccc(Br)c1)Nc1ccccc1Sc1ccccc1 | -3% | -14% | -1%
O=C1c2ccccc2C(=O)N1c1ncc(Cc2ccc(Cl)cc2)s1 | -22% | -6% | 0%
O=[N+]([O-])c1ccccc1Nc1c2ccccc2nc2ccccc12 | -29% | ? | 1%
Cc1ccc(C)c(NC(=O)c2cc(-c3ccccc3)nn2-c2ccccc2)c1 | 15% | 22µM* | 1%
COc1ccc(-c2nc3c4ccccc4ccn3c2CN2CCCCC2)cc1 | 7.9µM* | -13% | 0%
C=CCN(C(=O)CCC(=O)Nc1cc(C)on1)C(C(=O)NC(C)(C)CC)c1cccc(OC)c1OC (stereo not drawn) | -1% | -10% | .
COc1ccc(-c2nnn(CCC(=O)O)n2)cc1 | 2.2µM* | -57% | -4%
N/C(=N\OC(=O)c1ccc(Cl)cc1[N+](=O)[O-])c1ccccn1 | -21% | -26% | .
COc1ccc2c(c1)CCc1c(C(=O)Nc3ccc(OC)c(OC)c3)noc1-2 | 1.4µM* | ? | -8%
CCn1c(SCc2nc3ccccc3[nH]2)nnc1-c1ccc(OC)cc1 | 0% | -10% | -3%
Cc1ccn(CCC(=O)Nc2ccc(-c3ccno3)cc2)n1 | 6% | 2% | .
CC1=NN(C(=O)c2ccccc2C)C(O)(c2ccc(Cl)cc2)C1 (stereo not drawn) | 6.3µM* | 7.9µM* | .
CCc1cc(C(=O)Cc2ccc(F)cc2)c(O)cc1O | 10% | ? | 1%
SMILES | RORg inh | VP16 counter | KinaseGlo FLuc
COC(=O)CC/C(O)=C1\C(=O)CC(C)(C)CC1=NCc1nc2ccccc2[nH]1 | 21% | -4% | -3%
O=c1[nH]c(NCCCO)nc2c1C1(CCCC1)Cc1ccccc1-2 | 26% | 7% | 3%
COC(=O)c1ccccc1-c1ccc(/C=N/NC(N)=O)o1 | -4% | 5% | .
CCCOc1ccc(S(=O)(=O)NCCCN2CCOCC2)c2ccccc12 | 10µM* | -27% | -2%
Cc1ccc(CN2CCN(Cc3ccc4cccc(F)c4n3)CC2CCO)cc1 (stereo not drawn) | 27% | -5% | .
COc1ccc(OC)c2nc(-c3ccc4c(c3)OCO4)ccc12 | -13% | 6% | .
O=C(NCc1n[nH]c(=S)n1-c1cccc(C(F)(F)F)c1)c1ccco1 | -30% | 1% | .
CC(=O)Nc1ccccc1/C=C/c1ccc2c(C)ccc(O)c2n1 | 8.9µM* | 28µM* | 2%
CC(=O)Nc1sc2c(c1C#N)CCCCC2 | ? | -10% | -1%
S=C(NCc1cccs1)Nc1cccc2ccccc12 | 3.5µM* | ? | 2%
Cc1ccn2cc(CSc3ccccc3N)nc2c1 | 13µM* | -7% | -4%
CCc1ccccc1NC(=S)NC1CC2CCC(C1)N2Cc1ccco1 (stereo not drawn) | ? | -6% | -2%
CCOc1ccc(CN2CCNC(=O)C2CC(=O)NCCN2CCOC2=O)cc1 (stereo not drawn) | -26% | -9% | .
COc1ccc(CCNC(=O)CC(c2ccccc2)c2cc(C)ccc2O)cc1OC (stereo not drawn) | 20% | -3% | .
O=C(O)Cc1ccc(NC(=S)Nc2cccc(Cl)c2Cl)cc1 | -12% | -16% | 4%
Fc1ccc(C(CNC(=S)NC2CCCCC2)N2CCOCC2)cc1 (stereo not drawn) | 8.9µM* | ? | -1%
